Where “and” joins values, the source holds several entries; their conditions need not be identical. Equal values may be shown once. Where a name gives a salt, the structure may show the parent alone.
Columns and labels:
Test in all cases: cell viability relative to vehicle control; higher = less cytotoxic
Details in all cases: 10 µM
[1] = system: K562
Procedure, shortened: (§1)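 Four leukaemia lines, as CRISPR-edited mutant clones and isogenic wild-type clones, were tested against Selleck bioactive, kinase and epigenetic probe libraries after removal of identity-inconsistent compounds. Cells were exposed to a single 10 µM dose for 48 h, and CellTiter-Glo luminescence was then read. Viability was calculated relative to the on-plate vehicle control.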

[2] = system: MARIMO
Procedure, shortened: as §1

[3] = system: MOLM14
Procedure, shortened: as §1

[4] = system: OCI-AML2
Procedure, shortened: as §1

| Compound | cell viability ([1]; SRSF2 genotype: SRSF2 P95H/wt) | cell viability ([1]; SRSF2 genotype: SRSF2 wt/wt) | cell viability ([2]; SRSF2 genotype: SRSF2 P95H/wt) | cell viability ([2]; SRSF2 genotype: SRSF2 wt/wt) | cell viability ([3]; SRSF2 genotype: SRSF2 P95H/wt) | cell viability ([3]; SRSF2 genotype: SRSF2 wt/wt) | cell viability ([4]; SRSF2 genotype: P95H/wt) | cell viability ([4]; SRSF2 genotype: wt/wt) |
| --- | --- | --- | --- | --- | --- | --- | --- | --- |
| O=S(=O)(O)c1ccc2cc(N=Nc3cc(S(=O)(=O)O)c4cccnc4c3O)ccc2c1 | 95.9% and 96.5% | 89% | 93.5% | 107% | 96.9% | 95.2% | 88.5% | 94.5% |
| CCOc1cc(N)c(Cl)cc1C(=O)NCC1CN(Cc2ccc(F)cc2)CCO1 (stereo not drawn) [Mosapride citrate] | 82.7% and 81.9% | 80% | 74.1% | 89.5% | 103% | 93.2% | 81.5% | 82.3% |
| Clc1ccc2nsnc2c1NC1=NCCN1 [Tizanidine HCl] | 104% and 101% | 104% | 94.3% | 107% | 103% | 99.6% | 101% | 106% |
| Cc1cc(C)nc(SCC(=O)Nc2ncc(Cc3cccc4ccccc34)s2)n1 | 79.2% and 84.5% | 75.5% | 78.5% | 86.9% | 41.1% | 42.4% | 61.4% | 66.4% |
| NC(=O)Nc1cc(-c2cccc(F)c2)sc1C(=O)N[C@H]1CCCNC1 | 3.91% and 4.76% | 6.23% | 13.3% | 13.4% | 1.02% | 0.84% | 2.47% | 8.51% |
| COC1=CC(=O)c2ccccc2C1=O [2-Methoxy-1,4-naphthoquinone] | 3.03% and 1.06% | 18.6% | 46.3% | 48% | 31.2% | 17.5% | 36.9% | 38.8% |
| C=C1CC[C@@H]2[C@](C)(COC(=O)CCC(=O)O)[C@H](OC(=O)CCC(=O)O)CC[C@@]2(C)[C@@H]1/C=C/C1=CCOC1=O [Dehydroandrographolide Succinate Potasium Sa] | 105% and 103% | 105% | 105% | 101% | 99.1% | 105% | 109% | 104% |
| COc1ncc(-c2ccc3nccc(-c4ccnnc4)c3c2)cc1NS(=O)(=O)c1ccc(F)cc1F | 31.8% and 30.2% | 34.8% | 26.4% | 24.1% | 1.48% | 11.9% | 0.26% | 1.55% |
| Nc1ccc(C(=O)Nc2cccc(-c3nc(N4CCOCC4)c4oc5ncccc5c4n3)c2)cn1 | 75.4% and 89.9% | 95.8% | 73.7% | 79.4% | 103% | 104% | 86.7% | 89.1% |
| CC(C)[C@H](NC(=O)OCc1ccccc1)C(=O)N[C@@H](C)C(=O)N[C@@H](CC(=O)O)C(=O)CF | 109% and 102% | 106% | 99.8% | 102% | 104% | 104% | 102% | 97.4% |
| O=c1[nH]c(=S)[nH]c2nc(-c3ccccc3)c(-c3ccccc3)nc12 | 97.9% and 90.8% | 92% | 103% | 105% | 92.8% | 97.4% | 98.9% | 98.3% |
| NC(=O)OCC(COC(N)=O)c1ccccc1 [Felbamate] | 93% and 95% | 94.4% | 81.9% | 100% | 93.4% | 89.4% | 96.5% | 113% |
| Cc1cccc(-c2[nH]c(C(C)(C)C)nc2-c2ccc3c(c2)OCO3)n1 | 63.9% and 60.2% | 47.6% | 61.4% | 63.3% | 84.9% | 83.8% | 52.6% | 50% |
| CCCSc1nc(N[C@@H]2C[C@H]2c2ccc(F)c(F)c2)c2nnn([C@@H]3C[C@H](OCCO)[C@@H](O)[C@H]3O)c2n1 [Ticagrelor] | 77.4% and 77.6% | 70.3% | 86.9% | 86.5% | 74.5% | 85.9% | 71.5% | 70% |
| CCC[C@H](N[C@H]1CCc2cc(F)cc(F)c2C1)C(=O)Nc1cn(C(C)(C)CNCC(C)(C)C)cn1 | 78% and 88.1% | 88.7% | 74.3% | 86.2% | 78% | 88.8% | 73.3% | 72.3% |
| CC1CCc2cc(F)cc3c(=O)c(C(=O)O)cn1c23 (stereo not drawn) [Flumequine] | 96.6% and 94.5% | 97.5% | 95.6% | 104% | 95.1% | 102% | 96.3% | 107% |
| O=C([O-])c1ccccc1O.[Na+] [Sodium salicylate] | 93.7% and 88.7% | 85.5% | 94.4% | 97% | 97% | 94.1% | 91.2% | 98% |
| CCC[C@H](Nc1nc(-c2ccc(NC(=O)NCC)c(OC)c2)ncc1C)c1cccnc1 | 10.5% and 35.4% | 31.9% | 7.27% | 10% | 1.24% | 1.12% | 0.85% | 2.78% |
| CNC(=O)[C@H](Cc1ccccc1)NC(=O)[C@H](CC(C)C)[C@H](CSc1cccs1)C(=O)NO [Batimastat (BB-94)] | 91.3% and 94.3% | 75% | 79% | 96.8% | 89.4% | 98.5% | 115% | 114% |
| C=C(C)[C@@H]1CC[C@]2(C(=O)O)CC[C@]3(C)[C@H](CC[C@@H]4[C@@]5(C)CC[C@H](O[C@@H]6OC[C@H](O)[C@H](O)[C@H]6O[C@@H]6O[C@@H](C)[C@H](O)[C@@H](O)[C@H]6O)[C@@](C)(CO)[C@@H]5CC[C@]43C)[C@@H]12 [Pulchinenoside A] | 97.5% and 96.7% | 92% | 93.9% | 106% | 102% | 96.6% | 94.6% | 105% |
| Cn1ncc(Cl)c1-c1cc(C(=O)N[C@H](CN)Cc2ccc(F)c(F)c2)oc1Cl | 73.1% and 71.1% | 79.8% | 64.1% | 59.3% | 31.9% | 31.4% | 51.1% | 50.4% |

| Compound | cell viability ([1]; SRSF2 genotype: SRSF2 P95H/wt) | cell viability ([1]; SRSF2 genotype: SRSF2 wt/wt) | cell viability ([2]; SRSF2 genotype: SRSF2 P95H/wt) | cell viability ([2]; SRSF2 genotype: SRSF2 wt/wt) | cell viability ([3]; SRSF2 genotype: SRSF2 P95H/wt) | cell viability ([3]; SRSF2 genotype: SRSF2 wt/wt) | cell viability ([4]; SRSF2 genotype: P95H/wt) | cell viability ([4]; SRSF2 genotype: wt/wt) |
| --- | --- | --- | --- | --- | --- | --- | --- | --- |
| Cc1ccc([N+](=O)[O-])cc1S(=O)(=O)N(C)/N=C/c1cnc2ccc(Br)cn12 | 28.6% and 22.3% | 21% | 7.47% | 3.68% | 0.68% | 0.5% | 1.7% | 17.4% |
| O=C1c2cccc(O)c2C(=O)c2c(O)cc(CO)cc21 [Aloe-emodin] | 92.1% and 94.9% | 83.3% | 95.1% | 94.8% | 92.4% | 95.5% | 82.5% | 76.4% |
| COC(=O)C[C@](O)(CCCC(C)(C)O)C(=O)O[C@@H]1C(OC)=C[C@]23CCCN2CCc2cc4c(cc2[C@H]13)OCO4 [Homoharringtonine] | 12.4% and 19.9% | 23% | 9.06% | 4.23% | 1.21% | 1.06% | 5.52% | 11.4% |
| Oc1cc(O)cc(/C=C/c2ccc(O)c(O)c2)c1 [Piceatannol] | 86.5% and 89.3% | 97% | 92.8% | 88.8% | 71.8% | 79.7% | 90.4% | 87.9% |
| O=C(c1ccccc1)C(O)O [Phenylglyoxal hydrate] | 95.7% and 96.9% | 104% | 86.3% | 86.1% | 67.8% | 66% | 81.6% | 100% |
| C[C@H]1C[C@H]2[C@@H]3CCC4=CC(=O)C=C[C@]4(C)[C@@]3(F)[C@@H](O)C[C@]2(C)[C@@]1(O)C(=O)CO [Betamethasone (Celestone)] | 92.1% and 85.8% | 89.5% | 86.1% | 98.4% | 92.8% | 86% | 84.4% | 108% |
| O=c1cc(-c2ccc(O)cc2)oc2cc(O)c([C@@H]3O[C@H](CO)[C@@H](O)[C@H](O)[C@H]3O)c(O)c12 [Isovitexin] | 98.2% and 98.6% | 98.3% | 92.1% | 93.6% | 95.1% | 95.9% | 99.7% | 103% |
| CCCCNC(=O)NS(=O)(=O)c1ccc(C)cc1 [Tolbutamide] | 98% and 102% | 102% | 105% | 116% | 102% | 105% | 101% | 110% |
| CN[C@H]1CC[C@@H](c2ccc(Cl)c(Cl)c2)c2ccccc21 [Sertraline HCl] | 30.3% and 54.2% | 52.8% | 41.7% | 48% | 32.7% | 42.9% | 26.2% | 37.5% |
| CN(C)C(=O)/C(C#N)=C/c1ccc(-c2nc3cnc4[nH]ccc4c3n2C2CCCCC2)o1 | 99.3% and 98.8% | 98.6% | 80.9% | 89.3% | 49.5% | 71% | 71.5% | 71.5% |
| C=C1CC[C@H](O)C/C1=C/C=C1\CCC[C@]2(C)[C@@H]([C@H](C)/C=C/[C@H](C)C(C)C)CC[C@@H]12 [Vitamin D2 (Ergocalciferol)] | 103% and 100% | 102% | 101% | 104% | 93.4% | 102% | 100% | 98.3% |
| COc1ccc(-c2cc(=O)c3c(O)cc(O)cc3o2)cc1 [Acacetin] | 106% | 99.1% | 102% | 115% | 107% | 107% | 88.7% | 102% |
| Cc1nc2n(c(=O)c1CCN1CCC(c3noc4cc(F)ccc34)CC1)CCCC2 [Risperidone (Risperdal)] | 93.6% and 101% | 93.5% | 94% | 99.2% | 100% | 98.2% | 98.8% | 99% |
| OC[C@H]1O[C@@](CO)(OC[C@@]2(OC[C@@]3(O[C@H]4O[C@H](CO)[C@@H](O)[C@H](O)[C@H]4O)O[C@H](CO)[C@@H](O)[C@@H]3O)O[C@H](CO)[C@@H](O)[C@@H]2O)[C@@H](O)[C@@H]1O [Nystose] | 106% and 101% | 111% | 100% | 101% | 106% | 100% | 106% | 102% |
| COc1cc2c(cc1Cc1cccc(Cl)c1F)c(=O)c(C(=O)O)cn2[C@H](CO)C(C)C [Elvitegravir (GS-9137)] | 52% and 50.4% | 45.1% | 40.2% | 39.1% | 57.3% | 35% | 12.9% | 15.9% |
| O=c1c(-c2ccc(O)cc2)coc2cc(O)ccc12 [Daidzein] | 99.3% and 97.8% | 97.8% | 95.4% | 96.9% | 93.4% | 96.7% | 92.9% | 102% |
| CC(CCc1ccccc1)NCC(=O)c1ccc(O)c(C(N)=O)c1 (stereo not drawn) [Labetalone hydrochloride] | 92.1% and 89.7% | 108% | 96.7% | 102% | 108% | 104% | 99.7% | 108% |
| O=C(N[C@@H](c1ccccc1)[C@@H](O)C(=O)O)c1ccccc1 [N-Benzoyl-(2R,3S)-3-phenylisoserine] | 108% and 99.9% | 103% | 100% | 98.4% | 103% | 102% | 101% | 104% |
| O=C1c2c(O)cc(O)cc2O[C@H](c2cc(O)c(O)c(O)c2)[C@H]1O [Dihydromyricetin (Ampeloptin)] | 111% and 107% | 114% | 112% | 110% | 110% | 107% | 112% | 107% |
| COc1ccc(C2CC(=O)c3c(O)cc(OC4OC(COC5OC(C)C(O)C(O)C5O)C(O)C(O)C4O)cc3O2)cc1OC (stereo not drawn) [Methyl-Hesperidin] | 96.9% and 106% | 97.8% | 107% | 114% | 108% | 107% | 107% | 104% |

Source: the supplement of paper PMC10981050
